PubChem BioAssay (EPA / NIEHS)
Results filed as inconclusive are left out. The source made the active and inactive calls. Rule for the calls, unless noted: active = hit-call score of the fitted dose curve at least 0.9, where 1 is the maximum; inconclusive = response in the unintended direction; inactive = score below 0.9.

Tests used:
[1] = Tanguay_ZF_120hpf_EYE_legacy: (Legacy) Oregon State University Tanguay Lab 120 Hour Post-fertilization zebrafish Assay for Eye Malformation (AID 2283636);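 note: binary presence or absence of eye malformation scored by brightfield in 120 hpf larvae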
Outline: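 Dechorionated wild-type Tropical 5D zebrafish embryos were exposed statically from 6 hpf, one per well, to 120 hpf at 28C in sealed, foil-covered plates with 0.64% DMSO. Eye malformation was scored present/absent by brightfield microscopy against DMSO controls.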

[2] = Tanguay_ZF_120hpf_SNOU_legacy: (Legacy) Oregon State University Tanguay Lab 120 Hour Post-fertilization zebrafish Assay for Snout Malformation (AID 2283637)
Outline: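 Tropical 5D wild-type zebrafish embryos, dechorionated with pronase at 4 hpf, were exposed singly from 6 hpf to 120 hpf statically at 28C in 0.64% DMSO. Snout malformation was scored present/absent by brightfield microscopy, fitted against DMSO.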

[3] = Tanguay_ZF_120hpf_JAW_legacy: (Legacy) Oregon State University Tanguay Lab 120 Hour Post-fertilization zebrafish Assay for Jaw Malformation (AID 2283638);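 for AC50: active means more embryos with jaw malformation than DMSO controls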
Outline: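 Wild-type 5D embryos, chorion removed at 4 hpf, dosed singly from 6 hpf; 28C static, sealed, foil-covered, to 120 hpf. Endpoint: jaw defect yes/no (brightfield); mortality excludes scoring.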

[4] = Tanguay_ZF_120hpf_OTIC_legacy: (Legacy) Oregon State University Tanguay Lab 120 Hour Post-fertilization zebrafish Assay for Otic Vesicle Malformation (AID 2283639)
Outline: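 Otic vesicle malformation is read as a yes/no morphology call at 120 hpf. Exposure is static at 28C with 0.64% (vol/vol) DMSO; embryos that die are excluded from non-mortality endpoints.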

[5] = Tanguay_ZF_120hpf_PE_legacy: (Legacy) Oregon State University Tanguay Lab 120 Hour Post-fertilization zebrafish Assay for Pericardial Edema (AID 2283640)
Outline: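 Zebrafish larvae are exposed from early development to 120 hpf at 28C, with 0.64% DMSO final. Each surviving larva receives a yes/no pericardial edema call by brightfield imaging, analysed relative to the DMSO baseline.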

[6] = Tanguay_ZF_120hpf_BRAI_legacy: (Legacy) Oregon State University Tanguay Lab 120 Hour Post-fertilization zebrafish Assay for Brain Malformation (AID 2283641)
Outline: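 Static exposure of staged wild-type embryos until 120 hpf, kept at 28C with light excluded and final DMSO of 0.64% (vol/vol). Presence or absence of brain malformation was noted under brightfield; mortality precluded scoring.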

[7] = Tanguay_ZF_120hpf_SOMI_legacy: (Legacy) Oregon State University Tanguay Lab 120 Hour Post-fertilization zebrafish Assay for Somite Malformation (AID 2283647)
Outline: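 Somitogenesis defects are recorded as binary calls in whole larvae at 120 hpf after continuous static chemical exposure starting at 6 hpf in dechorionated 5D embryos. DMSO serves as negative control and baseline.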

[8] = Tanguay_ZF_120hpf_PFIN_legacy: (Legacy) Oregon State University Tanguay Lab 120 Hour Post-fertilization zebrafish Assay for Pectoral Fin Malformation (AID 2283648);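 note: each larva judged yes or no for fin defect by brightfield with dead larvae skipped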
Outline: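 Tropical 5D wild-type embryos, dechorionated with pronase at 4 hpf, were placed singly in wells at 6 hpf and statically exposed until 120 hpf at 28C, sealed and dark, with 0.64% (vol/vol) final DMSO; pectoral fin malformation scored present/absent.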

[9] = Tanguay_ZF_120hpf_CFIN_legacy: (Legacy) Oregon State University Tanguay Lab 120 Hour Post-fertilization zebrafish Assay for Caudal Fin Malformation (AID 2283649)
Outline: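 Single dechorionated 5D wild-type embryos are dosed at 6 hpf (final DMSO 0.64%) and held statically at 28C. Caudal fin malformation is recorded as present or absent at 120 hpf under brightfield, excluding dead embryos.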

[10] = Tanguay_ZF_120hpf_PIG_legacy: (Legacy) Oregon State University Tanguay Lab 120 Hour Post-fertilization zebrafish Assay for Pigmentation Malformation (AID 2283650)
Outline: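 Tropical 5D wild-type zebrafish embryos, dechorionated with pronase at 4 hpf, were exposed singly from 6 hpf to 120 hpf statically at 28C in sealed, dark plates with 0.64% DMSO; pigmentation scored present/absent by brightfield microscopy, fitted against DMSO.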

[11] = Tanguay_ZF_120hpf_CIRC_legacy: (Legacy) Oregon State University Tanguay Lab 120 Hour Post-fertilization zebrafish Assay for Circulatory Malformation (AID 2283651)
Outline: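 Using wild-type Tropical 5D zebrafish, we exposed dechorionated embryos from 6 to 120 hpf in embryo medium with 0.64% DMSO. Circulatory defects were scored as present or absent; 5uM trimethyltin chloride served as positive control.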

[12] = Tanguay_ZF_120hpf_SWIM_legacy: (Legacy) Oregon State University Tanguay Lab 120 Hour Post-fertilization zebrafish Assay for Swim Bladder Malformation (AID 2283654);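 note: swim bladder malformation in each larva scored yes or no under brightfield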
Outline: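 Dechorionated Tropical 5D wild-type embryos, placed singly from 6 hpf, were statically exposed at 28C to 120 hpf with 0.64% DMSO final; swim bladder malformation was scored present/absent by brightfield microscopy, gain of signal relative to DMSO controls.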

[13] = Tanguay_ZF_120hpf_TRUN_legacy: (Legacy) Oregon State University Tanguay Lab 120 Hour Post-fertilization zebrafish Assay for Truncated Body (AID 2283655)
Outline: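 Single dechorionated zebrafish embryos received test chemical from 6 hpf in 0.64% DMSO, kept at 28C. At 120 hpf, brightfield inspection noted any truncated body.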

[14] = Tanguay_ZF_120hpf_NC_legacy: (Legacy) Oregon State University Tanguay Lab 120 Hour Post-fertilization zebrafish Assay for Notochord and Tail Malformation (AID 2283656)
Outline: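 Dechorionated 5D zebrafish, 1/well from 6 hpf; static exposure to 120 hpf, 28C, sealed, dark; final DMSO 0.64% v/v. NC scored binary (present/absent); dead embryos not scored. Fit vs DMSO baseline, gain direction.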

[15] = system: Thyroperoxidase (TPO), gene 54314; test: CCTE_Simmons_AUR_rTPO: CCTE's Amplex UltraRed Assay for Thyroperoxidase (TPO) Inhibition, Simmons Lab (AID 2283662);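 note: potency for loss of signal meaning inhibition of peroxidase activity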
Outline: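 Rat thyroid microsomal TPO + 25 uM AUR in 200 mM K phosphate; cpd 5 nM–87.5 uM [final], 8 conc, 0.5% DMSO; 300 uM H2O2 starts rxn; 37C dark 30 min; endpoint FI 544/590 nm; n=3.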

[16] = CCTE_Simmons_CellTiterGLO_HEK293T: Viability Assessment in CCTE's Assays for Thyroperoxidase (TPO) Inhibition, Simmons Lab (AID 2283665);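 for AC50: cells exposed to compound for 24 h before readout; actives reduce ATP signal below DMSO vehicle meaning cytotoxicity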
Outline: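 Cytotoxicity counter-screen: human HEK293T cells in low-serum (1% FBS) medium receive test chemical, 5 nM to 87.5 uM final, for 24 h; ATP is quantified by luciferase luminescence.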

[17] = read-out: solute carrier (SLC22A6), SLC22A6 (gene 9356); test: LTEA_HepaRG_SLC22A6: Life Technologies and Expression Analysis (LTEA) Assay for solute carrier (SLC22A6) using HepaRG (AID 2283653; active = hit-call score of the fitted dose curve at least 0.9, where 1 is the maximum; inactive = score below 0.9); conditions: mRNA level, 48 h; actives raise or lower the signal
Outline: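 Gene-expression endpoint in HepaRG hepatic cells: duplicate 8-point concentration-response, highest 100 uM, 48 h treatment in serum-free medium with 0.5% DMSO. SLC22A6 expression measured by qRT-PCR, normalised to ACTB/GAPDH/POLR2A.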

[18] = read-out: solute carrier (SLC10A1), SLC10A1 (gene 6554); test: LTEA_HepaRG_SLC10A1: Life Technologies and Expression Analysis (LTEA) Assay for solute carrier (SLC10A1) using HepaRG (AID 2283657; active = hit-call score of the fitted dose curve at least 0.9, where 1 is the maximum; inactive = score below 0.9); conditions: mRNA level, 48 h; actives raise or lower the signal
Outline: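 Differentiated HepaRG cells were plated 48 h, then exposed in serum-free induction medium for 48 h to 8 concentrations (top 100 uM, half-log steps, 0.5% DMSO). SLC10A1 mRNA was quantified by qRT-PCR normalized to ACTB, GAPDH, POLR2A; bidirectional fit versus DMSO.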

[19] = read-out: matrix metalloproteinase-1 (MMP1), MMP1 (gene 4312); test: LTEA_HepaRG_MMP1: Life Technologies and Expression Analysis (LTEA) Assay for matrix metalloproteinase-1 (MMP1) using HepaRG (AID 2283658; active = hit-call score of the fitted dose curve at least 0.9, where 1 is the maximum; inactive = score below 0.9); conditions: mRNA level, 48 h; actives raise or lower the signal
Outline: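 In this screen, human liver HepaRG cultures receive each chemical in duplicate for 48 h (top 100 uM, 0.5% DMSO). MMP1 expression is then quantified by TaqMan qRT-PCR with ACTB/GAPDH/POLR2A normalization.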

[20] = read-out: kallikrein-3 (KLK3), KLK3 (gene 354); test: LTEA_HepaRG_KLK3: Life Technologies and Expression Analysis (LTEA) Assay for kallikrein-3 (KLK3) using HepaRG (AID 2283652; active = hit-call score of the fitted dose curve at least 0.9, where 1 is the maximum; inactive = score below 0.9); conditions: mRNA level, 48 h; actives raise or lower the signal
Outline: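 Differentiated human HepaRG cells in serum-free induction medium exposed 48 h in duplicate, eight-point half-log series from 100 uM in 0.5% DMSO. KLK3 mRNA by qRT-PCR, normalised to ACTB, GAPDH, POLR2A; bidirectional fit versus DMSO.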

Measured: AC50

O=c1[nH]sc2ccccc12
not listed: [15] | [16] | [17] | [18] | [19] | [20]
inactive: all other assays above

CN(C[C@@H](CC[N+]12CCC(C3CCCCC3)(CC1)CC2)c1ccc(Cl)c(Cl)c1)C(=O)c1cc(C(F)(F)F)cc(C(F)(F)F)c1
active: [15] 43.8 µM | [16] 9.54 µM
not listed: [5] | [10] | [14] | [17] | [18] | [19] | [20]
inactive: all other assays above

CCN(CC)C(=O)c1cc(S(=O)(=O)Cc2ccccc2)c(N2CCC(c3ccccc3)CC2)cc1N(CC)CCN(C)C
active: [2] 18 µM | [6] 13.8 µM
not listed: [5] | [9] | [10] | [15] | [16] | [20]
inactive: all other assays above

CCCCCc1ccc(N)cc1
active: [15] 0.0637 µM | [16] 26.7 µM
inactive: [2] | [4] | [6] | [9] | [10] | [11] | [12] | [13] | [14]

CC[C@H](NC(=O)c1cc(F)ccc1NS(=O)(=O)c1cccc2cccnc12)c1ccccc1
inactive: [2] | [3] | [4] | [5] | [6] | [8] | [9] | [11] | [12] | [13] | [14]

c1ccc(C[n+]2cccc3ccccc32)cc1
inactive: [1] | [3] | [4] | [5] | [6] | [7] | [9] | [10] | [11] | [13] | [14]

Clc1ccccc1C(c1ccccc1)(c1ccccc1)n1ccnc1
active: [3] 1.2 µM | [6] 87.3 µM | [7] 61.3 µM
inactive: [1] | [2] | [4] | [9] | [11] | [12] | [14]

CCN(Cc1cccnc1)C(=O)c1cccc(Cl)c1[C@]1(C)C(=O)N(Cc2ccc(OC)cc2OC)c2ccc(Cl)cc21
not listed: [1] | [11] | [15] | [16] | [17] | [18] | [19] | [20]
inactive: all other assays above

CC1=CC(=O)/C(=C(/C)O)C(=O)O1
inactive: [3] | [4] | [6] | [8] | [9] | [10] | [11] | [13] | [14]

Cc1ccc(C(C)C)cc1
inactive: [2] | [3] | [4] | [6] | [7] | [9] | [10] | [11] | [12] | [13] | [14]

Oc1ccc2ccccc2c1
active: [1] 61.7 µM | [2] 34.8 µM | [3] 38.2 µM | [4] 47.3 µM | [6] 10.3 µM | [9] 10.4 µM | [10] 12.9 µM | [13] 50.2 µM | [15] 3.13 µM
inactive: [7] | [11] | [12] | [14] | [16]

CCCCCCCCCCCC[N+](C)(C)C
inactive: [2] | [3] | [4] | [6] | [7] | [9] | [10] | [11] | [12] | [13] | [14]

CCCCCCCCN(C)CCCCCCCC
inactive: [1] | [2] | [3] | [5] | [6] | [7] | [9] | [11] | [13] | [14]

O=C(O)Cc1cc(I)c(Oc2ccc(O)c(I)c2)c(I)c1
active: [2] 0.0814 µM | [3] 0.089 µM | [10] 0.177 µM | [15] 0.32 µM
not listed: [5] | [8] | [17] | [18] | [19] | [20]
inactive: all other assays above

CCCCCCCCCC(=O)O
not listed: [4] | [5] | [15] | [16] | [17] | [18] | [19] | [20]
inactive: all other assays above

CC(C)(C)c1csc(-c2cc3cc(OCc4ccccc4CC(=O)O)ccc3o2)n1
active: [18] 24.4 µM | [15] 43.8 µM | [16] 22.4 µM
not listed: [2] | [5] | [8] | [9] | [10]
inactive: all other assays above

C[C@]12CC[C@@H]3c4ccc(O)cc4CC[C@H]3[C@@H]1CCC2=O
inactive: [1] | [2] | [3] | [4] | [7] | [9] | [10] | [12] | [13] | [14]

Cc1ccc2oc(CN(Cc3ccccc3)C(=O)Nc3c(F)cc(F)cc3F)c(-c3ccc(Cl)cc3)c2c1
inactive: [1] | [2] | [3] | [4] | [6] | [7] | [9] | [10] | [11] | [13] | [14]

CCCCCCCCOc1ccc(C(=O)c2ccccc2)c(O)c1
inactive: [1] | [2] | [3] | [4] | [7] | [9] | [10] | [12] | [13] | [14]
